# Experiments:
# Assay in all cases: DAPPL (digital affinity profiling via proximity ligation, sequencing); 10 mM Tris-HCl pH 7.5, 50 mM NaCl, 1 mM DTT, 4% glycerol, room temperature, 30 min; GST-TFs on glutathione beads, 16-mer random dsDNA library, 0.1% formaldehyde crosslink after washing; high values mean tight binding
# Conditions in all cases: protein: recombinant; tags: N-terminal GST; dsDNA, one strand shown
# FLI1 = biological target: T1, FLI1 (Homo sapiens, UniProt Q01543 1-452)
# T1 sequence: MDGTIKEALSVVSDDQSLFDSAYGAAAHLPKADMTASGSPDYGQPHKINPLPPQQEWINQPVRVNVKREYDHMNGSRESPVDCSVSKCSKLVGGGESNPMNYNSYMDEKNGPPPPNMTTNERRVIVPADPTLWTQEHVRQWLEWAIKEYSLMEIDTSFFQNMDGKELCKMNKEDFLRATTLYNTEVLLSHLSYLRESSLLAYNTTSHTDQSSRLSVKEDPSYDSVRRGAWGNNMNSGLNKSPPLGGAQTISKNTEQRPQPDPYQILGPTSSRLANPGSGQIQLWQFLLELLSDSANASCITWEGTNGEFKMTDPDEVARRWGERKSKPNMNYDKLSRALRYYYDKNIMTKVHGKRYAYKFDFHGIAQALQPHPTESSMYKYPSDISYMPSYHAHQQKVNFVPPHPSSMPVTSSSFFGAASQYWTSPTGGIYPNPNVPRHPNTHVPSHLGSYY
# Procedure, shortened: (§1)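 The binding signal reported is, for every hexamer, its read frequency for a factor over its read frequency for the tag-only sample. Reads came from pools of yeast-expressed, GST-fused human transcription factors on glutathione beads, barcoded with DNA and mixed with that sample, which were incubated with 200 nmole of a random double-stranded 16-mer DNA library in Tris/NaCl/DTT/glycerol buffer at room temperature for 30 min. After washing, the pools were crosslinked with 0.1% formaldehyde, proximity-ligated with BsaI/T4 ligase for 1 h at 37 °C, PCR-amplified and sequenced on an Illumina NextSeq500.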
# ELK1 = biological target: T2, ELK1 (Homo sapiens, UniProt P19419 1-428)
# T2 sequence: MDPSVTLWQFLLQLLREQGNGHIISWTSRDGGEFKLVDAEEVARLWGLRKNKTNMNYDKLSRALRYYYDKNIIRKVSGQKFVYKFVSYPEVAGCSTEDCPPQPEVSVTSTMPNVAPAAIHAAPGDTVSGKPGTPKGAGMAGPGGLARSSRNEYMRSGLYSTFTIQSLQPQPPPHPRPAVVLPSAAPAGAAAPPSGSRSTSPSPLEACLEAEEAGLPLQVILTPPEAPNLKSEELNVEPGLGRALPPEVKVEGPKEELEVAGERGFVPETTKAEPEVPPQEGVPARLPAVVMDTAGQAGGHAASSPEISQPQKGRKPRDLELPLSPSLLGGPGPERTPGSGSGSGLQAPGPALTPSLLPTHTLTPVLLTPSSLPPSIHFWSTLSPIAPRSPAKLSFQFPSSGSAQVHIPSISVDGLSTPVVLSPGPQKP
# Procedure, shortened: as §1
# GABPA = biological target: T3, GABPA (Homo sapiens, UniProt Q06546 1-454)
# T3 sequence: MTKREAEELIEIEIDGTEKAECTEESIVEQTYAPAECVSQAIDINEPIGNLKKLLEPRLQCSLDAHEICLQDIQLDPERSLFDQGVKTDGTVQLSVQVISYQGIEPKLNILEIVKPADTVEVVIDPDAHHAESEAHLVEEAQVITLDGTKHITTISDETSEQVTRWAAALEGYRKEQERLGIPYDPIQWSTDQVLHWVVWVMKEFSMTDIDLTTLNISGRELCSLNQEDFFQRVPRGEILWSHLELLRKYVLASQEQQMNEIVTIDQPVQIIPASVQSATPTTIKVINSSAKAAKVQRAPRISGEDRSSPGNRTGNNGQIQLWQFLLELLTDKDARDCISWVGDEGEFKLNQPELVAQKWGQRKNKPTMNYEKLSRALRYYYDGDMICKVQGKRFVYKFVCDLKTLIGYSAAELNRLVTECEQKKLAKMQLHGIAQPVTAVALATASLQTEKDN
# Procedure, shortened: as §1
# ERG = biological target: T4, ERG (Homo sapiens, UniProt P11308 1-479)
# T4 sequence: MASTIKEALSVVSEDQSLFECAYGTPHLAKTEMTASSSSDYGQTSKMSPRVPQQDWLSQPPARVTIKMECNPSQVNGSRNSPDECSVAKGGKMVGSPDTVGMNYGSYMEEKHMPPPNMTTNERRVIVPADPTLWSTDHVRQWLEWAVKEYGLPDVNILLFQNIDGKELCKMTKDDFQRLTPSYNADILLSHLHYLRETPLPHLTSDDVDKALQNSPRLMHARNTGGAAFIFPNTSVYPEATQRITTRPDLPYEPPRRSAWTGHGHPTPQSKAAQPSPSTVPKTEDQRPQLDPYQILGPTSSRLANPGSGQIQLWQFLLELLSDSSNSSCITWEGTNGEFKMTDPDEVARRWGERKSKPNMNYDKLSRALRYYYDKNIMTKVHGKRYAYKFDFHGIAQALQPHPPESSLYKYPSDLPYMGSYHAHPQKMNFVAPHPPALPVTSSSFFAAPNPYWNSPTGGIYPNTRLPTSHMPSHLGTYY
# Procedure, shortened: as §1
# ELF1 = ELF1 (Homo sapiens, UniProt P32519 1-619)
# Procedure, shortened: as §1
# EHF = biological target: T5, EHF (Homo sapiens, UniProt Q9NZC4 1-300)
# T5 sequence: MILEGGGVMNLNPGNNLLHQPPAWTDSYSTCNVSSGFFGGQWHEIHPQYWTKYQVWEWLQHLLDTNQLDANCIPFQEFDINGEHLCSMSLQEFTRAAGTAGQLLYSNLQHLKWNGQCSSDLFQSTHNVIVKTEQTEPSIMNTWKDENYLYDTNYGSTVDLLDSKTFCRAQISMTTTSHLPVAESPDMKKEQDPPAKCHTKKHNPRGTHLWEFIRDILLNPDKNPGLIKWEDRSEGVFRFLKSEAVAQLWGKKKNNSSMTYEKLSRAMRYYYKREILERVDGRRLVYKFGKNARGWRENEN
# Procedure, shortened: as §1
# ELK3 = biological target: T6, ELK3 (Homo sapiens, UniProt P41970 1-407)
# T6 sequence: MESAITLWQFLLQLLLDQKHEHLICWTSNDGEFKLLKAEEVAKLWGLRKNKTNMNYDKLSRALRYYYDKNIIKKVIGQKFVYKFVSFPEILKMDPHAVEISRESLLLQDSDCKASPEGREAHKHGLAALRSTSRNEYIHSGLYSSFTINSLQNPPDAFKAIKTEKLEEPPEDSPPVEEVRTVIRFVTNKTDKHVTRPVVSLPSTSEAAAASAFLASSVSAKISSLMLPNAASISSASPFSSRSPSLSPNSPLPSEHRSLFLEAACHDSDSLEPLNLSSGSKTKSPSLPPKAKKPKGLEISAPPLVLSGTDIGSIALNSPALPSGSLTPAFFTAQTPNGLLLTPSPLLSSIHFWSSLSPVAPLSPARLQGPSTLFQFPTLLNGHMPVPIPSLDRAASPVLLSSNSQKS
# Procedure, shortened: as §1
# SPI1 = SPI1 (Homo sapiens, UniProt P17947 1-270)
# Procedure, shortened: as §1
# SPIB = SPIB (Homo sapiens, UniProt Q01892 1-262)
# Procedure, shortened: as §1
# Sequence of SPIB (Q01892 whole entry): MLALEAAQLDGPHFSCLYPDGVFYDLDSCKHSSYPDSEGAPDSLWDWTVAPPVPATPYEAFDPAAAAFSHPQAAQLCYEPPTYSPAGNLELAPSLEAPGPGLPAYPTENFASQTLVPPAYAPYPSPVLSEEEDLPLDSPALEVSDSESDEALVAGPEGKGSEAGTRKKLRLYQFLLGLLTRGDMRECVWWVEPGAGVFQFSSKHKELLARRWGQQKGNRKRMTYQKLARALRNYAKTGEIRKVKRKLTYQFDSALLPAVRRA
# Sequence of ELF1 (P32519 whole entry): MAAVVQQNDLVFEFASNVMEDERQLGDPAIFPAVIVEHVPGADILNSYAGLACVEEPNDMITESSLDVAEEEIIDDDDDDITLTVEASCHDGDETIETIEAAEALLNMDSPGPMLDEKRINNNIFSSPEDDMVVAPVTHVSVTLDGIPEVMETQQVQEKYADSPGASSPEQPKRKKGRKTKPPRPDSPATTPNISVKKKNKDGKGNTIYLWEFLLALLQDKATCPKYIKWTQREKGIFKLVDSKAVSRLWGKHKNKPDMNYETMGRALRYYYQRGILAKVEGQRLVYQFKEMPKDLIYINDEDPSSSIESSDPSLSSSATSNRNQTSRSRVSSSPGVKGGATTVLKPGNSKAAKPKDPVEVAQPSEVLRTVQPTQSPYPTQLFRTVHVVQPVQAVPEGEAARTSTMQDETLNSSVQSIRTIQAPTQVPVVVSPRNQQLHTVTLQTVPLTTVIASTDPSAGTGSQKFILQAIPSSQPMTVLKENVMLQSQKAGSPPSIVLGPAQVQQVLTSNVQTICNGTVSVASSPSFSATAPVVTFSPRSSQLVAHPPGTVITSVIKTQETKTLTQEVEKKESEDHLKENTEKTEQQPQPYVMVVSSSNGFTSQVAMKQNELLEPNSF
Sequence,binding signal (FLI1),binding signal (ELK1),binding signal (GABPA),binding signal (ERG),binding signal (ELF1),binding signal (EHF),binding signal (ELK3),binding signal (SPI1),binding signal (SPIB)
CTACAG,"1.17 fold enrichment (6-mer frequency, TF over GST control)","1.01 fold enrichment (6-mer frequency, TF over GST control)","1.16 fold enrichment (6-mer frequency, TF over GST control)","1.03 fold enrichment (6-mer frequency, TF over GST control)","1.08 fold enrichment (6-mer frequency, TF over GST control)","1.05 fold enrichment (6-mer frequency, TF over GST control)","1.08 fold enrichment (6-mer frequency, TF over GST control)",,
TTCGGC,"1.03 fold enrichment (6-mer frequency, TF over GST control)","1.14 fold enrichment (6-mer frequency, TF over GST control)","1.22 fold enrichment (6-mer frequency, TF over GST control)","1.08 fold enrichment (6-mer frequency, TF over GST control)","1 fold enrichment (6-mer frequency, TF over GST control)",,,"1.04 fold enrichment (6-mer frequency, TF over GST control)","1.02 fold enrichment (6-mer frequency, TF over GST control)"
GATATT,"1.11 fold enrichment (6-mer frequency, TF over GST control)","1.17 fold enrichment (6-mer frequency, TF over GST control)","1.06 fold enrichment (6-mer frequency, TF over GST control)","1.12 fold enrichment (6-mer frequency, TF over GST control)","1.13 fold enrichment (6-mer frequency, TF over GST control)","1.12 fold enrichment (6-mer frequency, TF over GST control)","1 fold enrichment (6-mer frequency, TF over GST control)",,"1.13 fold enrichment (6-mer frequency, TF over GST control)"
GGGCTA,"1.1 fold enrichment (6-mer frequency, TF over GST control)","1.05 fold enrichment (6-mer frequency, TF over GST control)","1.08 fold enrichment (6-mer frequency, TF over GST control)","1.16 fold enrichment (6-mer frequency, TF over GST control)","1.16 fold enrichment (6-mer frequency, TF over GST control)","1.18 fold enrichment (6-mer frequency, TF over GST control)","1.06 fold enrichment (6-mer frequency, TF over GST control)",,"1.15 fold enrichment (6-mer frequency, TF over GST control)"
AATGGA,"1.01 fold enrichment (6-mer frequency, TF over GST control)","1.01 fold enrichment (6-mer frequency, TF over GST control)","1.01 fold enrichment (6-mer frequency, TF over GST control)","1.06 fold enrichment (6-mer frequency, TF over GST control)","1.03 fold enrichment (6-mer frequency, TF over GST control)",,,"1.06 fold enrichment (6-mer frequency, TF over GST control)","1.06 fold enrichment (6-mer frequency, TF over GST control)"
AAAGCT,"1.06 fold enrichment (6-mer frequency, TF over GST control)","1.09 fold enrichment (6-mer frequency, TF over GST control)","1.08 fold enrichment (6-mer frequency, TF over GST control)","1.08 fold enrichment (6-mer frequency, TF over GST control)","1.09 fold enrichment (6-mer frequency, TF over GST control)",,"1.01 fold enrichment (6-mer frequency, TF over GST control)","1.01 fold enrichment (6-mer frequency, TF over GST control)","1.06 fold enrichment (6-mer frequency, TF over GST control)"
AATCCA,"1.09 fold enrichment (6-mer frequency, TF over GST control)","1.07 fold enrichment (6-mer frequency, TF over GST control)","1.09 fold enrichment (6-mer frequency, TF over GST control)","1.1 fold enrichment (6-mer frequency, TF over GST control)","1.09 fold enrichment (6-mer frequency, TF over GST control)","1.07 fold enrichment (6-mer frequency, TF over GST control)","1.07 fold enrichment (6-mer frequency, TF over GST control)",,"1.12 fold enrichment (6-mer frequency, TF over GST control)"
TATCAG,"1.15 fold enrichment (6-mer frequency, TF over GST control)","1.21 fold enrichment (6-mer frequency, TF over GST control)","1.14 fold enrichment (6-mer frequency, TF over GST control)","1.09 fold enrichment (6-mer frequency, TF over GST control)","1.15 fold enrichment (6-mer frequency, TF over GST control)","1.13 fold enrichment (6-mer frequency, TF over GST control)","1.15 fold enrichment (6-mer frequency, TF over GST control)",,"1.2 fold enrichment (6-mer frequency, TF over GST control)"

# From publication PMC7862700, “An all-to-all approach to the identification of sequence-specific readers for epigenetic DNA modifications on cytosine”
